The source of these data is PubChem BioAssay (EPA / NIEHS).

Where “and” joins values, the source holds several entries; their conditions need not be identical. Equal values may be shown once. More than one record can exist for a structure, and the calls need not agree. Calls of active or inactive are those of the source. The calls were made as follows: active = hit-call score of the fitted dose curve at least 0.9, where 1 is the maximum; inactive = score below 0.9.

This experiment can be described thus: BSK_3C_Proliferation: Cell Proliferation Assessment in the BioMAP Diversity Plus: 3C Assay (AID 2283006).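 As to AC50: potency may reflect either rise or fall in cell number versus DMSO.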 To be noted: primary human endothelial cells (HUVEC). The method, then: BSK_3C is a cell-based, multiplexed-readout assay that uses umbilical vein endothelium, a human vascular primary cell, with measurements taken at 24 hours after chemical dosing in a 96-well plate.BSK_3C_Proliferation is an assay component measured in the BSK_3C assay. It measures 0.1% sulforhodamine related to cell proliferation using Sulforhodamine staining technology.Data from the assay component BSK_3C_Proliferation was analyzed into 1 assay endpoint. This assay endpoint, BSK_3C_Proliferation, was analyzed with bidirectional fitting relative to DMSO as the negative control and baseline of activity. Using a type of viability reporter, measures of total protein for gain or loss-of-signal activity can be used to understand the viability at the cellular-level. Furthermore, this assay endpoint can be referred to as a secondary readout, because this assay has produced multiple assay endpoints where this one serves a viability function. To generalize the intended target to other relatable targets, this assay endpoint is annotated to the cell cycle intended target family, where the subfamily is proliferation.
The levels of cell surface (or secreted, indicated by the prefix "s") biomarker endpoints were measured by ELISA. Overt cytotoxicity to cells in confluent adherent cultures (all systems other than the BT system) was assessed by measuring total protein levels using sulforhodamine B (SRB) staining in parallel cultures at the time of biomarker measurements, indicated as SRB endpoints. For proliferation assays for adherent cell types, individual cell types are cultured at sub-confluence and relative cell numbers quantified by SRB staining at time points optimized for each system (48 h: 3C and CASM3C systems; 72 h: BT and HDF3CGF systems; 96 h: SAg system). SRB was performed by staining cells with 0.1% SRB after fixation with 10% TCA and reading wells at 560 nm.Viability and proliferation of PBMC (T cells) was quantified by Alamar Blue reduction for the SAg and BT systems. For PBMC viability (referred to as PBMC Cytotoxicity within the assay endpoint names), cells were plated (75,000/well in a 96-well plate) and then chemical samples added for 1 h before addition of activators, SEB and TSST-1 (20 ng/mL final concentration each). Cells were incubated for 90 h. Then, Alamar Blue (20 uL/well) (Invitrogen, Cat DAL1100) was added for 6 h, and the plates were read with a fluorescence microplate reader at 546/580 nm (excitation/emission). For PBMC proliferation, cells were plated and activated as above but incubated for only 16 h prior to addition of Alamar Blue. Plates were read after 6 h.
As for `O=C(O)c1cn(C2CC2)c2cc(N3CCNCC3)c(F)cc2c1=O`, the outcome was inactive.

One may read the AC50 as the concentration giving half of the maximal activity seen. With `CCCCC/C=C/C=C/C=O`, the AC50 is 20 µM (active).

As for `C[C@H]1C[C@@H]2[C@H]([C@@H](O)C[C@@]3(C)[C@H]2CC[C@]3(O)C(=O)CO)[C@@]2(C)C=CC(=O)C=C12`, the result was inactive. `C=C[Si](OCC)(OCC)OCC`: the outcome was inactive. Turning to `O=C1OC2(c3cc(Br)c(O)c(Br)c3Oc3c2cc(Br)c(O)c3Br)c2c(Cl)c(Cl)c(Cl)c(Cl)c21`, the concentration at half-maximal activity (AC50) was 8.03 µM (active). Take `C=CCOC(=O)CCC1CCCCC1`: the outcome was inactive and the AC50 is 31.6 µM (active). Turning to `CC[Si](OC(C)=O)(OC(C)=O)OC(C)=O`, the outcome was inactive.

For `C#C[C@]1(O)CC[C@H]2[C@@H]3CCC4=Cc5oncc5C[C@]4(C)[C@H]3CC[C@@]21C`, the half-maximal activity concentration (AC50) is 20 µM (active). Still for that read-out and setting: the result for `BrC1CCC(Br)C(Br)CCC(Br)C(Br)CCC1Br` (stereo not given) reads 4.72 µM (active); that for `Cc1ccc(O)c(C(C)(C)C)c1`, 15.1 µM (active).

For `C=C(C)C(=O)O[C@H]1C[C@@H]2CC[C@@]1(C)C2(C)C`, the AC50 is 8.38 µM (active). Consider `O=[N+]([O-])c1cc(C(F)(F)F)ccc1Cl`, for which the result was inactive. On to `O=C(O)c1ccc([N+](=O)[O-])cc1`, for which the outcome was inactive.

Take `Nc1cc([N+](=O)[O-])ccc1Cl`: the outcome was inactive. Still for that read-out and setting: then `COc1cc(C=O)ccc1OC(=O)C(C)C`, with “inactive”. Take `CCn1c2ccccc2c2cc(N)ccc21`: the AC50 is 13.3 µM (active).

Turning to `Cc1ccc2n[nH]nc2c1`, the outcome was inactive.

Turning to `CC(C)(COC(=O)c1ccccc1)COC(=O)c1ccccc1`, the concentration at half-maximal activity (AC50) is 22.2 µM (active). Take `CCCCCCCCCCCCCCCCCC(=O)OCC(CC)CCCC` (stereo not given): the outcome was inactive. For `CCCCC(CC)COCCC#N` (stereo not given), the AC50 is 20 µM (active). For the molecule `CC(=O)OCCC(C)CC(C)(C)C` (stereo not given), the outcome was inactive. Still for that read-out and setting: the result for `CNC[C@H](O)c1cccc(O)c1` reads “inactive”. As for `CC(C)c1ccc(C(C)C)cc1`, the AC50 was 33.8 µM (active). Take `CC(=O)Nc1ccccc1O`: the outcome was inactive. Take `CCCCCCCCCC=O`: the outcome was inactive. Consider `CC(=O)O[C@]1(C(C)=O)CC[C@H]2[C@@H]3C[C@H](C)C4=CC(=O)CC[C@]4(C)[C@H]3CC[C@@]21C`, for which the outcome was inactive.

As for `CC1CCC(C(C)CS)CC1S` (stereo not given), the AC50 is 25.7 µM (active). With `O=C=NC1CCC(CC2CCC(N=C=O)CC2)CC1` (stereo not given), the half-maximal activity concentration (AC50) is 23.2 µM (active). Consider `CC(=O)/C=C/C1=C(C)CCCC1(C)C`, for which the outcome was inactive.

Take `CC(=O)[C@H]1CC[C@H]2[C@@H]3CC=C4C[C@@H](O)CC[C@]4(C)[C@H]3CC[C@]12C`: the concentration at half-maximal activity (AC50) is 7.47 µM (active) and 6.54 µM (active). Consider `N#Cc1ccc(CC(=NNC(=O)Nc2ccc(OC(F)(F)F)cc2)c2cccc(C(F)(F)F)c2)cc1`, for which the outcome was inactive. Same read-out and setting: then `Cc1ccc(Nc2ccc(O)c3c2C(=O)c2ccccc2C3=O)cc1`, with “inactive”. Take `c1ccc2c(c1)c1cccc3ccc4cccc2c4c31`: the outcome was inactive. Same read-out and setting: the result for `CCCCCCCCC=O` reads “inactive”. On to `CC1COc2ccccc2N1C(=O)C(Cl)Cl` (stereo not given), for which the AC50 is 5.24 µM (active).

`Cc1cc(C2(c3cc(C)c(O)cc3C)OS(=O)(=O)c3ccccc32)c(C)cc1O`: the outcome was inactive.

On to `NCCNCCN`, for which the result was inactive. For the molecule `CC(C)Oc1ccccc1O`, the result was inactive. Same read-out and setting: then `OC1OC[C@@H](O)[C@H](O)[C@H]1O` (stereo not given in full), with “inactive”.
